Compounds without any hit were thinned out: in the full panel of roughly 83,000, 20% have a hit.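 Activity criterion: percent growth below 10, measured after cells in 96-well plates were exposed to a single compound concentration for 48 hours.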 The source made the active and inactive calls.
Legend:
Assay in all cases: NCI-60 one-dose screen, 48 h (100 = growth as untreated, 0 = no growth, -100 = all killed)
Conditions in all cases: 10 µM unless noted
[1] = system: SR leukemia
[2] = system: RPMI-8226 leukemia
[3] = system: OVCAR-8 ovarian
[4] = system: OVCAR-5 ovarian
[5] = system: OVCAR-4 ovarian
[6] = system: SK-OV-3 ovarian
[7] = system: IGROV1 ovarian
[8] = system: OVCAR-3 ovarian
[9] = system: HS 578T breast
[10] = system: NCI/ADR-RES ovarian
[11] = system: BT-549 breast
[12] = system: MDA-MB-435 melanoma
[13] = system: SW-620 colon
[14] = system: MCF7 breast
[15] = system: HCT-116 colon
[16] = system: HCC-2998 colon
[17] = system: KM12 colon
[18] = system: T-47D breast

Measured: growth

Cc1ccc2nc(Cl)cc(=O)n2c1
inactive: [1] 97.8% | [2] 96.1% | [3] 117% | [4] 94% | [5] 117% | [6] 102% | [7] 123% | [8] 135% | [9] 93.7% | [10] 117% | [11] 102% | [12] 106% | [13] 108% | [14] 107% | [15] 105% | [16] 121% | [17] 107%

O=c1cc(Cc2ccc([N+](=O)[O-])cc2)[nH]c(=O)[nH]1
inactive: [1] 91.9% | [2] 91.6% | [3] 103% | [4] 98.2% | [5] 108% | [6] 99.1% | [7] 117% | [8] 126% | [9] 100% | [10] 109% | [11] 98.3% | [12] 107% | [13] 103% | [14] 106% | [15] 103% | [16] 105% | [17] 106%

CC(C)(C)n1cc(-c2ccnc(NCCNS(=O)(=O)c3ccc(C(F)(F)F)cc3)c2)c(-c2cccc(O)c2)n1
inactive: [3] 58.5% | [4] 72.2% | [5] 50.5% | [6] 86.3% | [7] 71.4% | [8] 68.1% | [9] 47.3% | [10] 56.7% | [18] 32.1% | [12] 63.3% | [13] 25.9% | [14] 17.3% | [15] 29.5% | [17] 41.8%
active: [1] 8.04% | [2] 4.88% | [16] -0.263%

C=C1C(=O)O[C@H]2[C@H]1CC/C(Cn1cc(CNC(=O)c3cc4ccccc4[nH]3)nn1)=C\CC[C@@]1(C)O[C@@H]21
active: [1] 4.37% | [2] -11.5% | [8] 3.43% | [14] 9.93% | [15] 4.22%
inactive: [3] 44.8% | [4] 110% | [5] 83% | [6] 106% | [7] 71% | [9] 99.9% | [10] 101% | [18] 48.7% | [11] 87.9% | [12] 26.5% | [16] 96% | [17] 68.9%

N#C/C(=C1C=C/C(=N/O)C(Cl)=C/1)c1ccc(Cl)cc1
active: [15] 1.93% | [17] -46.4%
inactive: [1] 78.5% | [2] 20.7% | [3] 66.3% | [4] 129% | [5] 88.9% | [6] 121% | [7] 45.4% | [8] 31.7% | [9] 87.7% | [10] 63.1% | [11] 87.2% | [12] 29.5% | [13] 59.2% | [14] 13.7% | [16] 101%

CC(C)(C)n1cc(-c2ccnc(NCCCNS(=O)(=O)c3ccc(Br)cc3)c2)c(-c2cccc(O)c2)n1
active: [1] -16% | [2] -6% | [13] 7.75% | [14] 7.27% | [16] -56.1% | [17] 1.78%
inactive: [3] 41.1% | [4] 38.5% | [5] 36.5% | [6] 62.6% | [7] 34.9% | [8] 42.8% | [9] 16.9% | [10] 43.7% | [18] 29.9% | [12] 39% | [15] 22.6%

NNc1cccc(/C=C/c2ccccc2)cc1=O
inactive: [1] 31.8% | [2] 29.8% | [3] 57.8% | [4] 82.3% | [5] 45.9% | [6] 76.4% | [7] 33.6% | [8] 54.6% | [9] 78.5% | [10] 59.6% | [11] 69.1% | [12] 73.2% | [13] 54.7% | [15] 33.8% | [16] 70.2% | [17] 59%

O=S(=O)(CC(O)(c1ccccc1)c1ccccc1)CC(O)(c1ccccc1)c1ccccc1
inactive: [1] 118% | [2] 94.7% | [3] 75.8% | [4] 94.9% | [5] 80.9% | [6] 77% | [7] 66.5% | [8] 77.1% | [9] 65.3% | [10] 86.1% | [11] 102% | [12] 89.9% | [13] 89.6% | [14] 80.9% | [16] 93.1% | [17] 87.6%

CC(=O)Nc1nc(N)nc(NC(C)=O)c1N=O
inactive: [1] 100% | [2] 118% | [3] 109% | [4] 108% | [5] 127% | [6] 103% | [7] 131% | [8] 99.7% | [9] 104% | [10] 97.2% | [18] 110% | [11] 104% | [13] 101% | [14] 108% | [15] 98.6% | [16] 84% | [17] 111%

COc1cc(/C=C/C(=O)N2CCN(C(=O)/C=C/c3cc(OC)c(OC)c(OC)c3)CC2)cc(OC)c1OC
inactive: [1] 75.2% | [2] 98.6% | [3] 96.4% | [4] 111% | [5] 103% | [6] 116% | [7] 111% | [8] 117% | [9] 98.8% | [10] 113% | [11] 88.1% | [12] 115% | [13] 105% | [14] 113% | [15] 98.3% | [16] 102% | [17] 115%

CC(C)CSc1nc(NN)c(C#N)c(-c2ccccc2)n1
inactive: [1] 109% | [2] 100% | [3] 105% | [4] 104% | [5] 86.9% | [6] 100% | [7] 103% | [8] 91% | [9] 95.7% | [10] 92.3% | [18] 87% | [11] 96.2% | [12] 101% | [14] 88.2% | [15] 95.7% | [16] 95% | [17] 81.3%

CN(C)c1nc2c(N)ncnc2n1C1OC(CO)C(O)C1O (centres undefined)
inactive: [1] 99% | [2] 92.1% | [3] 107% | [4] 97.6% | [5] 123% | [6] 116% | [7] 111% | [8] 108% | [9] 106% | [10] 114% | [11] 99.9% | [12] 112% | [13] 109% | [15] 105% | [16] 110%

c1cc2[nH]ncc2cc1-c1nc2ccc3[nH]ncc3c2c2c1CCC2
inactive: [1] 10.9% | [2] 42.5% | [3] 53.9% | [4] 91.7% | [5] 57.9% | [7] 22.6% | [8] 56.4% | [10] 58.1% | [18] 56.8% | [11] 38.3% | [13] 12.6% | [14] 32% | [15] 16.9% | [16] 73.7% | [17] 31.4%
active: [6] 5.23% | [12] -7.86%

CC(C)(C)n1cc(-c2ccnc(NCCCNS(=O)(=O)c3ccc(Cl)cc3)c2)c(-c2cccc(O)c2)n1
active: [1] -34.5% | [2] -29.7% | [3] 6.22% | [4] -20.5% | [7] 8.56% | [8] 4.31% | [9] -12.2% | [18] 5.38% | [13] -38% | [14] -12.1% | [15] 6.49% | [16] -81.5% | [17] -36.5%
inactive: [5] 23.4% | [6] 37.4% | [10] 12.2% | [12] 15.6%

CN(C)CCCC(C#N)c1ccccc1 (centres undefined)
inactive: [1] 96.2% | [2] 108% | [3] 112% | [4] 117% | [5] 113% | [6] 107% | [7] 132% | [8] 117% | [9] 121% | [10] 108% | [11] 111% | [12] 115% | [13] 106% | [15] 107% | [16] 105% | [17] 111%

OCc1ncc(-c2ccccc2)s1
inactive: [1] 107% | [2] 87.6% | [3] 107% | [4] 92.2% | [5] 97.5% | [6] 99.4% | [7] 113% | [8] 101% | [9] 108% | [10] 22.1% | [18] 89.8% | [12] 108% | [13] 106% | [14] 102% | [15] 89.5% | [16] 79.6% | [17] 103%

CCN(CC)c1ccc(CNc2ccnc3ccccc23)cc1
active: [1] 9.72%
inactive: [2] 25.2% | [3] 47.4% | [4] 81.7% | [5] 17.1% | [6] 61.4% | [7] 78.2% | [8] 52.5% | [9] 90.1% | [10] 40% | [18] 29% | [11] 45.4% | [12] 48.2% | [14] 33.3% | [15] 30.3% | [16] 36.9% | [17] 73.6%
